Values without a mark were called inactive.
Each compound was assayed on Caenorhabditis elegans L1 (N2) (assay: survival and reproduction score of C. elegans L1 (0: 0-10 living worms, 1: 11-20, 2: 21-50, 3: >50, 4: overgrown) (score 0-4); higher = more worms, less nematicidal, active = 1 or less; extreme values may be limits of the assay). Conditions: 60 µM; 6 days; temperature: 20 °C.
Summary of the method: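 In liquid NGM with E. coli HB101, approximately 20 synchronized C. elegans N2 L1s per 96-well well were exposed to compound at 60 µM final (0.6% v/v DMSO) for 6 days at 20 °C with shaking at 200 rpm in sealed plates. Survival and reproduction were judged under a dissection microscope as an ordinal rating of living worms per well. Ratings went from 0 (0–10 worms) to 4 (overgrown, starved) and were averaged over two biological replicates.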
`c1cncc(-c2noc(COc3cccc4ccccc34)n2)c1` was tested, and the “survival and reproduction score” value was 4.
`CCCCC(=O)Nc1ccccc1-c1nc(-c2cccnc2)no1` was tested, and the “survival and reproduction score” value was 4.
For `Cc1cc(Br)ccc1OCc1nc(-c2ccncc2)no1`, the “survival and reproduction score” value was 4.
In the case of `COc1ccc(Cl)cc1NC(=O)CSc1nnc(-c2ccc(C)cc2)o1`, the “survival and reproduction score” value was 4.
With `COc1ccc(Br)cc1-c1noc(-c2ccncc2)n1` the “survival and reproduction score” value was 4.
In the case of `COc1ccc(-c2nc(-c3ccc(Cl)cc3)no2)cc1`, the “survival and reproduction score” value was 4.
For `Clc1ccc(OCc2nc(-c3ccccc3)no2)c(Br)c1`, the “survival and reproduction score” value was 1 (active).
With `COc1ccc(C(=O)CSc2nnc(-c3cccc(Br)c3)o2)cc1` the “survival and reproduction score” value was 4.
In the case of `C#CCOc1ccc(-c2nc(-c3ccccc3)no2)cc1`, the “survival and reproduction score” value was 0 (active).
`CCOc1ccccc1-c1nnc(SCc2ccc(C(=O)OC)o2)o1` was tested, and the “survival and reproduction score” value was 4.
With `O=C(Nc1ccc(-c2noc(-c3ccc(Cl)cc3)n2)cc1)c1ccco1` the “survival and reproduction score” value was 0 (active).
With `COc1ccccc1-c1nnc(SCC(=O)Nc2ccccc2Cl)o1` the “survival and reproduction score” value was 4.
With `COc1ccc(Cl)cc1-c1noc(COc2ccccc2C)n1` the “survival and reproduction score” value was 4.
In the case of `Cc1cc(OCc2nc(-c3ccncc3)no2)ccc1Cl`, the “survival and reproduction score” value was 4.
In the case of `Cc1ccc(NC(=O)CSc2nnc(-c3ccccc3)o2)cc1C`, the “survival and reproduction score” value was 4.
For `Clc1ccc(-c2noc(-c3cccnc3)n2)cc1`, the “survival and reproduction score” value was 0 (active).
In the case of `CCOc1ccccc1-c1nc(-c2cccc(C)c2)no1`, the “survival and reproduction score” value was 4.
For `O=C(CSc1nnc(-c2ccco2)o1)Nc1cc(Cl)ccc1Cl`, the “survival and reproduction score” value was 4.
With `O=C(CSc1nnc(-c2ccc(Cl)cc2Cl)o1)Nc1ccccn1` the “survival and reproduction score” value was 4.
For `CCN(CC)C(=O)CSc1nnc(-c2ccc(Br)cc2)o1`, the “survival and reproduction score” value was 4.
With `CCOc1cc(-c2nc(-c3ccc(C)nc3OC)no2)cc(OCC)c1OCC` the “survival and reproduction score” value was 4.
For `COc1ccccc1-c1nc(-c2ccccc2)no1`, the “survival and reproduction score” value was 4.
For `Cc1cc(OCc2nc(-c3cccnc3)no2)c(C)c(C)c1Br`, the “survival and reproduction score” value was 4.
In the case of `c1ccc(-c2noc(COc3cccc4ccccc34)n2)nc1`, the “survival and reproduction score” value was 4.
`Fc1ccc(-c2noc(COc3ccccc3Cl)n2)cc1` was tested, and the “survival and reproduction score” value was 4.
With `Cc1ccc(-c2noc(-c3ccc4c(c3)OCCO4)n2)cc1` the “survival and reproduction score” value was 4.
`Cc1ccc(CSc2nnc(-c3ccco3)o2)cc1` was tested, and the “survival and reproduction score” value was 0 (active).
`O=C(CSc1nnc(-c2ccccc2)o1)Nc1ccc2ccccc2c1` was tested, and the “survival and reproduction score” value was 4.
With `CCOc1ccc(-c2nc(-c3ccc(C)cc3)no2)cc1` the “survival and reproduction score” value was 0 (active).
In the case of `COc1cccc(-c2noc(COc3cc(C)ccc3C)n2)c1`, the “survival and reproduction score” value was 4.
For `COc1ccccc1NC(=O)c1ccccc1-c1nc(-c2ccc(Cl)cc2)no1`, the “survival and reproduction score” value was 4.
For `COc1nc(C)ccc1-c1noc(-c2ccc(Cl)cc2)n1`, the “survival and reproduction score” value was 4.
`Ic1cccc(-c2nc(-c3cccnc3)no2)c1` was tested, and the “survival and reproduction score” value was 4.
`CCOC(=O)c1sc(NC(=O)CSc2nnc(-c3ccc(Cl)cc3)o2)c(C(=O)OCC)c1C` was tested, and the “survival and reproduction score” value was 4.
In the case of `Cc1ccccc1-c1noc(-c2ccccc2C(=O)NCc2ccccc2)n1`, the “survival and reproduction score” value was 4.
For `Cc1cnc(NC(=O)CSc2nnc(-c3cccc(Cl)c3)o2)s1`, the “survival and reproduction score” value was 4.
For `Cc1ccc(-c2nc(-c3ccccc3)no2)cc1C`, the “survival and reproduction score” value was 4.
In the case of `Cn1c(SCc2cccc(F)c2)nnc1-c1ccco1`, the “survival and reproduction score” value was 4.
With `O=C(CSc1nnc(-c2cccc3ccccc23)o1)c1ccc(F)cc1` the “survival and reproduction score” value was 4.

From the supplement of paper PMC11219838
